Measured values from PubChem BioAssay.
The source made the active and inactive calls. Unless noted, the rule behind the calls is not given here.

Key:
[1] = compounds binding Alexa647 anti-His antibody – biochemical, small-molecule microarray, 635 nm fluorescence, artefact control for SMM control protein annotation, primary screen (AID 1128); settings: higher = more signal;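 note: score merges feature fluorescence with signal-to-noise for each printed compound spot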
[2] = system: Human papillomavirus type 1a E7 protein (residues 1-88); experiment: HPV1a E7 small-molecule binders, primary screen, biochemical, small-molecule microarray, residues 1-88, 635 nm (AID 1129); settings: small-molecule microarray binding, fluorescence 635 nm; higher = more signal
[3] = biological target: Focal adhesion kinase 1 (Homo sapiens) (UniProt Q05397); experiment: PTK2 protein binding on printed compound slides – biochemical, small-molecule microarray, 635/667 nm fluorescence, BSA, DTT, primary screen (AID 1130); settings: 635 nm fluorescence, higher = more signal;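 note: composite of spot emission at 667 nm and signal to noise over triplicate slides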
[4] = system: Fibrinogen (Alexa647-labelled); experiment: Alexa647-fibrinogen binding to printed small molecules – biochemical, small-molecule microarray, 635/667 nm fluorescence, artefact control for SMM control-protein annotation, profiling panel (AID 1131); settings: fibrinogen-A647 binding fluorescence, higher = more signal;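 note: z-score merges 667 nm fluorescence with per-spot signal-to-noise over triplicate slides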
[5] = biological target: Follistatin (Homo sapiens) (UniProt P19883); experiment: FST protein binding to printed compounds – biochemical, small-molecule microarray, 635/667 nm fluorescence, primary screen (AID 1132); settings: 635 nm fluorescence, higher = more signal
[6] = biological target: Fibroblast growth factor 2 (Homo sapiens) (UniProt P09038); experiment: basic fibroblast growth factor binding to printed compounds – biochemical, small-molecule microarray, 635/667 nm fluorescence, primary screen (AID 1133); settings: FGF2, fluorescence 635/667, higher = more signal
[7] = JC-1 mitochondrial potential readout, lung cancer cells – cell-based, A549, JC-1 fluorescence, basal, 24 h, 100 nL, profiling panel (AID 1138); settings: higher = more signal;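 note: A549 lung adenocarcinoma cells under basal conditions with no added stimulus; test concentration not given here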
Lefty1 = Lefty1 protein binding to printed compounds – biochemical, small-molecule microarray, 635/667 nm fluorescence, primary screen (AID 1139); settings: fluorescence 635/667, higher = more signal
[8] = system: wheat germ agglutinin (Triticum aestivum), Alexa647-labelled; experiment: Alexa647-WGA lectin binding to printed small molecules – biochemical, small-molecule microarray, 635/667 nm fluorescence, artefact control for SMM control-protein annotation, profiling panel (AID 1140); settings: WGA-A647 binding, 635 nm fluorescence, higher = more signal;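 note: score merges 667 nm feature emission with signal to noise over triplicate slides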
[9] = biological target: Luciferin 4-monooxygenase (Photinus pyralis) (UniProt P08659); experiment: inhibition of purified Photinus pyralis luciferase – biochemical, luminescence, purified enzyme, 2006 set, primary screen (AID 1141); settings: purified firefly luciferase, SteadyGlo luminescence, 30 min; higher = more signal, called active from +8 up or from −8 down;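 note: cell-free assay with purified firefly luciferase at 100 ng per well in PBS; test concentration not given here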
[10] = system: Wnt5a (protein binding on small-molecule microarray); experiment: small molecules binding Wnt5a protein – biophysical, small-molecule microarray, 635/667 nm fluorescence, primary screen (AID 1142); settings: 635 nm fluorescence, higher = more signal;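 note: fluorescence read at 667 nm with signal to noise per printed feature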
[11] = ATP-based viability of Huh7 replicon cells – cell-based, CellTiter-Glo luminescence, basal, 48 h, cytotoxicity control for HCV replication inhibitor project, primary screen (AID 1143); settings: higher = more signal, called active from +8 up or from −8 down;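 note: Huh7 hepatoma cells carrying a hepatitis C replication reporter with no stimulus; test concentration not given here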
[12] = Pseudomonas biofilm growth suppression – PAO1 strain, BacTiter-Glo luminescence, LB-PBS, primary screen (AID 1144); settings: P. aeruginosa PAO1 biofilm, 12 h, higher = more signal
[13] = basal CRE-LacZ reporter activity in PC12 – cell-based, unstimulated, primary screen (AID 1145); settings: no forskolin, luminescence, 4.5 h, higher = more signal, called active from +8 up or from −8 down
[14] = forskolin-driven CRE-LacZ activity in PC12 – cell-based, CRE-LacZ reporter, forskolin-stimulated, primary screen (AID 1146); settings: luminescence, 4.5 h, higher = more signal, called active from +8 up or from −8 down;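 note: PC12 cells with 6xCRE LacZ reporter stimulated by forskolin 10 µM; beta-galactosidase reporter signal reflecting CREB driven transcription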
[15] = biological target: Streptavidin (Streptomyces avidinii) (UniProt P22629); experiment: compounds binding control protein streptavidin – biophysical, small-molecule microarray, 635/667 nm fluorescence, artefact control for SMM compound annotation, primary screen (AID 1147); settings: higher = more signal;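 note: signal reflects streptavidin binding to arrayed compounds as a control protein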
[16] = probe aInhba binding on compound microarray – biochemical, small-molecule microarray, 635/667 nm fluorescence, primary screen (AID 1148); settings: higher = more signal;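 note: score merges 667nm spot fluorescence with signal-to-noise for antibody binding to printed compounds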
Torsin-1A (Homo sapiens) [17] = biological target: Torsin-1A (Homo sapiens) (UniProt O14656); experiment: TOR1A wild-type binding on microarray – cell lysate, small-molecule microarray, lysate, 635/667 nm, primary screen (AID 1149); settings: COS7 hTOR1A-WT lysate, 635 nm fluorescence, higher = more signal
Torsin-1A (Homo sapiens) [18] = biological target: Torsin-1A (Homo sapiens) (UniProt O14656); experiment: torsin A mutant lysate binding on microarrays – cell lysate, small-molecule microarray, COS7 lysate, 635/667 nm fluorescence, primary screen (AID 1150); settings: COS7 hTOR1A mutant lysate, 635 nm fluorescence, higher = more signal;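 note: score pools 667 nm emission and signal to noise measuring lysate protein binding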
[19] = system: Sonic hedgehog protein (Shh); experiment: Sonic hedgehog microarray binding compounds – biochemical, small-molecule microarray, 635/667 nm fluorescence, primary screen (AID 1151); settings: 635 nm fluorescence, higher = more signal;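 note: Shh protein binding to compounds spotted on small-molecule microarray slides; score combines spot fluorescence intensity with signal-to-noise across triplicate slides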

Torsin-1A (Homo sapiens), sequence (O14656 whole entry, looked up): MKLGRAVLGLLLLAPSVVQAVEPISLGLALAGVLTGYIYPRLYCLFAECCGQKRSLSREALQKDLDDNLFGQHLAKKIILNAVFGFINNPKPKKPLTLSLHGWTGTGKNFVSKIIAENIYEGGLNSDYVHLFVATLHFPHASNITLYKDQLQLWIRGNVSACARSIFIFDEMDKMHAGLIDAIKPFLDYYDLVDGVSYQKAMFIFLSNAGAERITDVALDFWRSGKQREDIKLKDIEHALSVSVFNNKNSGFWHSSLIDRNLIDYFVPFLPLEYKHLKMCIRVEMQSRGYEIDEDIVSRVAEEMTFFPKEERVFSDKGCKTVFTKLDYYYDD
Fibroblast growth factor 2 (Homo sapiens), sequence (P09038 whole entry, looked up): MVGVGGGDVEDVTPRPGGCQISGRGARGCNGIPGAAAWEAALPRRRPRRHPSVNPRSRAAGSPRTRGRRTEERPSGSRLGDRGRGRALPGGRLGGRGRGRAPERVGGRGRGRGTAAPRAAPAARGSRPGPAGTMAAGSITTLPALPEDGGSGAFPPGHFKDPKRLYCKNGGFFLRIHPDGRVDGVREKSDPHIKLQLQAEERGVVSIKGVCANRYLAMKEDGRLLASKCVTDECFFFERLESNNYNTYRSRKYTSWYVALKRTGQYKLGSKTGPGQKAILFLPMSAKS
Luciferin 4-monooxygenase (Photinus pyralis), sequence (P08659 whole entry, looked up): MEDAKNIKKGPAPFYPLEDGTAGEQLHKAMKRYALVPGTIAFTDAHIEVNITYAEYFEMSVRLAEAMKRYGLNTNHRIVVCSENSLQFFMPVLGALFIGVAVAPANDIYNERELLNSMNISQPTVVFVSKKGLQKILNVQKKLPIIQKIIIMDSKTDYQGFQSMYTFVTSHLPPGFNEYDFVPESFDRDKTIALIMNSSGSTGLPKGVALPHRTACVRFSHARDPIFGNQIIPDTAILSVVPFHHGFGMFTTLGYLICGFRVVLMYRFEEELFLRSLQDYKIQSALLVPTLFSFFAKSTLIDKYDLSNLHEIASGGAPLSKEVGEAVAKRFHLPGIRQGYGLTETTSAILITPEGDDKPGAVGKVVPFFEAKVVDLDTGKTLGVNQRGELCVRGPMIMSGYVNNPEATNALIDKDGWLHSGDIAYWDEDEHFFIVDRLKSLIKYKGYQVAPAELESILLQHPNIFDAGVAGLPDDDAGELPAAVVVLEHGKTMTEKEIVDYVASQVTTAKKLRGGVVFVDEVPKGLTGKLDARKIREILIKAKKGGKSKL
Follistatin (Homo sapiens), sequence (P19883 whole entry, looked up): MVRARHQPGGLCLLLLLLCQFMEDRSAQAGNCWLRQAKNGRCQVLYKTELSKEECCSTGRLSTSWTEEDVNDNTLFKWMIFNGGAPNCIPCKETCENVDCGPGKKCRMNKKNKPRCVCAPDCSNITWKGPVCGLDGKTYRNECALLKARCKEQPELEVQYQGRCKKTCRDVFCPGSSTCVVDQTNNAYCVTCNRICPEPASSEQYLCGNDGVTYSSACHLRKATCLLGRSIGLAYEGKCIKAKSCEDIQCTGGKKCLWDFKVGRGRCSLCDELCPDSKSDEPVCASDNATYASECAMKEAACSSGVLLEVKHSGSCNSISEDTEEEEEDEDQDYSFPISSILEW
Streptavidin (Streptomyces avidinii), sequence (P22629 whole entry, looked up): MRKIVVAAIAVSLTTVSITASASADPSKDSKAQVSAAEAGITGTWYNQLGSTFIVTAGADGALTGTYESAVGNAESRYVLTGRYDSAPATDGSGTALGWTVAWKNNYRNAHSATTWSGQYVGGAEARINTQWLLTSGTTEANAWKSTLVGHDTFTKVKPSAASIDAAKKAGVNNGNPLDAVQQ
Focal adhesion kinase 1 (Homo sapiens), sequence (Q05397 whole entry, looked up): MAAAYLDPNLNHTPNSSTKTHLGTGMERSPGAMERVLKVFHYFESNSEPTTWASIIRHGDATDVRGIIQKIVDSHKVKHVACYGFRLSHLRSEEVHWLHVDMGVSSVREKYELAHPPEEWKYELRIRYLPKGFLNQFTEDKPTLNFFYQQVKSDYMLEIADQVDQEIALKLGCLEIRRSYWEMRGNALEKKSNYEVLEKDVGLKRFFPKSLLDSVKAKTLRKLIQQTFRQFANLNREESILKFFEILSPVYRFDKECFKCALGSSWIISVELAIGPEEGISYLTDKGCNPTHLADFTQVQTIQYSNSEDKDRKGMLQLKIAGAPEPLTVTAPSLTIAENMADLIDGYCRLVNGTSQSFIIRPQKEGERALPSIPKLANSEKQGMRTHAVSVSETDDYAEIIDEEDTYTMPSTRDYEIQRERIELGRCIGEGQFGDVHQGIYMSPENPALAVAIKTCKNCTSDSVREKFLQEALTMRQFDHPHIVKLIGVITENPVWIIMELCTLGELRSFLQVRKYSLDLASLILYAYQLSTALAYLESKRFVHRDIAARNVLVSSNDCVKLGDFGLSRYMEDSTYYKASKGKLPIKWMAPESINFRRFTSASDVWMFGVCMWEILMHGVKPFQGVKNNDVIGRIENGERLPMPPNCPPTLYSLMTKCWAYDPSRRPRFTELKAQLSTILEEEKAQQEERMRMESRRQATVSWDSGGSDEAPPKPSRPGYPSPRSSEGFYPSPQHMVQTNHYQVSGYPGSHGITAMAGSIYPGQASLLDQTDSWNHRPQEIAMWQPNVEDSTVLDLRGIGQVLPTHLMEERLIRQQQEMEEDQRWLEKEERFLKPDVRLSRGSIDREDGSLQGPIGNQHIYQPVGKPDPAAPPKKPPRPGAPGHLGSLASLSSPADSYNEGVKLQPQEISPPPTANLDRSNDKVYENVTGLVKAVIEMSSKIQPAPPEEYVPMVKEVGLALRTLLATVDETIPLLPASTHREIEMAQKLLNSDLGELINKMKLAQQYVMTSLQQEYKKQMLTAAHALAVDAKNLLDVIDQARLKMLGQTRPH

| SMILES | composite z-score [1] | composite z-score [2] | composite z-score [3] | composite z-score [4] | composite z-score [5] | composite z-score [6] | z-score [7] | composite z-score (Lefty1) | composite z-score [8] | z-score [9] | composite z-score [10] | z-score [11] | z-score [12] | z-score [13] | z-score [14] | composite z-score [15] | composite z-score [16] | composite z-score (Torsin-1A (Homo sapiens) [17]) | composite z-score (Torsin-1A (Homo sapiens) [18]) | composite z-score [19] |
| --- | --- | --- | --- | --- | --- | --- | --- | --- | --- | --- | --- | --- | --- | --- | --- | --- | --- | --- | --- | --- |
| NC(=O)NCC#Cc1ccc2c(c1)[C@]1(C(=O)N2)[C@H](c2ccc(O)cc2)N2[C@H](c3ccccc3)[C@H](c3ccccc3)OC(=O)[C@H]2[C@@H]1C(=O)NC[C@H](O)c1ccccc1 | -0.652 | -0.843 | -0.126 | -1.74 | -2.12 | -1.11 | 0.717 | -3.02 | -1.82 | -0.498 (inactive) | -0.579 | -0.383 (inactive) | 0.502 (inactive) | 0.48 (inactive) | -0.334 (inactive) | -1.85 | -0.239 | -1.19 | -1 | -1.22 |
| COC(=O)[C@]1(Cc2ccccc2CN=[N+]=[N-])N=C(c2ccc(OCCCO)cc2)O[C@@H]1c1ccccc1CN=[N+]=[N-] | 1.12 | 1.15 | 0.392 | 0.518 | 1.17 | 0.838 | 1.02 | -0.222 | 0.609 | -1.41 (inactive) | 0.749 | -4.12 (inactive) | -0.247 (inactive) | 1.6 (inactive) | -1.01 (inactive) | -0.908 | -0.0471 | -0.355 | -0.27 | 0.353 |
| CCOc1cc(C(O)C2C=CC3C(=O)NC(=O)C3N2Nc2ccccn2)ccc1O (stereo not given) | 0.227 | 0.255 | -0.0976 | -0.32 | 0.262 | 0.835 | 0.208 | -0.0684 | -0.298 | 0.25 (inactive) | 0.342 | 0.961 (inactive) | 0.543 (inactive) | -0.333 (inactive) | 0.153 (inactive) | 0.171 | -0.158 | -0.0106 | 0.12 | -0.476 |
| COCCOC(=O)N1C(=O)[C@@]2(c3cc(C#CC4(O)CCCCCC4)ccc31)[C@H](C(=O)NC[C@H](O)c1ccccc1)[C@H]1C(=O)O[C@H](c3ccccc3)[C@H](c3ccccc3)N1[C@@H]2c1ccc(OCCO)cc1 | 0.726 | 1.21 | 0.444 | 0.95 | 0.822 | 0.94 | -1.49 | 0.473 | 0.357 | 0.531 (inactive) | -0.0894 | -3.38 (inactive) | -0.401 (inactive) | -0.285 (inactive) | 0.0759 (inactive) | -0.0815 | 0.217 | 0.0969 | 0.124 | 1.72 |
| COCC1=C([C@H](O)CCc2ccccc2)[C@H](CO)[C@@H]2C(=O)N(C)C(=O)[C@@H]2C1 | -0.0971 | -0.204 | 0.0647 | -0.114 | 0.191 | 0.584 | 0.982 | 0.388 | -0.368 | -1.08 (inactive) | -0.147 | -0.398 (inactive) | -0.668 (inactive) | 0.496 (inactive) | -1.67 (inactive) | -0.11 | -0.0313 | 0.389 | 0.414 | 0.552 |
| CC(C)c1ccc(NN2C(C(O)c3ccccn3)C=CC3C(=O)N(c4ccccc4)C(=O)C32)cc1 (stereo not given) | 0.75 | 1.28 | 0.405 | 0.947 | 1.28 | 1.48 | 1.14 | 1.18 | 0.976 | -1.5 (inactive) | 1.01 | 0.0489 (inactive) | -0.997 (inactive) | 0.0501 (inactive) | 0.792 (inactive) | 0.608 | 0.46 | 1.55 | 2.09 | 1.98 |
| COCCOC(=O)N1C(=O)[C@@]2(c3cc(C#CCNC(N)=O)ccc31)[C@H](C(N)=O)[C@H]1C(=O)O[C@H](c3ccccc3)[C@H](c3ccccc3)N1[C@@H]2c1ccc(OCCO)cc1 | -0.224 | 1.03 | 0.199 | 0.609 | 1.48 | 1.26 | -2.25 | 1.46 | 0.121 | -1.8 (inactive) | 0.601 | 0.166 (inactive) | 0.404 (inactive) | 0.631 (inactive) | -0.0727 (inactive) | 0.668 | 0.0219 | 0.532 | 1.26 | 1.63 |
| CC(C)C(CO)N1C(=O)[C@@H]2[C@H]3C(=O)OCC=C[C@H]3OC23C=CCN(CCN2CCOCC2)C(=O)[C@@H]13 (stereo not given in full) | 0.108 | -0.438 | -0.403 | 0.0835 | 0.418 | -0.328 | -0.0537 | 0.817 | -0.467 | -0.233 (inactive) | -0.406 | 0.29 (inactive) | 2.66 (inactive) | 1.01 (inactive) | 1.25 (inactive) | -0.38 | -0.128 | -0.412 | 0.743 | 1.73 |
| COCCOC(=O)N1C(=O)[C@@]2(c3cc(C#CCC(C(=O)OC)C(=O)OC)ccc31)[C@H](c1ccc(OCCO)cc1)N1[C@H](c3ccccc3)[C@H](c3ccccc3)OC(=O)[C@H]1[C@@H]2C(N)=O | 1.38 | 1.2 | 1.16 | 0.924 | 1.28 | 1.13 | -0.921 | 0.484 | 0.386 | -1.23 (inactive) | 0.0271 | -1.29 (inactive) | 0.719 (inactive) | 0.892 (inactive) | 1.64 (inactive) | 0.576 | 0.13 | 0.337 | 1.01 | 0.989 |
